The results in this text go back to PubChem BioAssay (Tox21).

Inconclusive results are not listed. Unmarked numbers belong to inactive results. Active and inactive are the calls of the source. The call rests on the fitted dose curve; in most records, active means well fitted cell-killing curve with a large enough effect in the repeat runs; inconclusive means weak or mixed curves, or effect the other way; inactive means flat fitted curve, though single readings scatter.
On the % scale 0 is the no-effect control and ±100 the full control effect; potency means the concentration at half of the fitted maximal effect.

The nature of this test: cAMP Responsive Elements (CRE) small molecule agonists, cell-based qHTS assay: qHTS cell viability counter screen (AID 2060914). Further: nearly all actives have a fitted effect of over 50% in size. To be noted: CRE-bla HEK293T viability, CellTiter-Glo luminescence, 5 h; series mostly up to 92.4 µM; activity change, negative = cytotoxicity: at the top concentration. In outline:
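Luminescence read-out (CellTiter-Glo, 30 min RT) of ATP-based viability in CRE-bla HEK 293T cells, run in the same wells as the β-lactamase reporter assay after 3 h compound treatment at 37 °C.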
In general terms: Quantitative high-throughput screening tests each substance at several concentrations.
With `NC(=O)N(O)[C@@H]1C=C[C@H](Oc2cccc(Oc3ccc(F)cc3)c2)C1`, the “activity change, negative = cytotoxicity” value was 12.5%.

For `CC[N+](CC)(CC)Cc1ccccc1`, the “activity change, negative = cytotoxicity” value was 1.91%.

As for `Cc1cc(C)c(N=Nc2c(O)c(S(=O)(=O)O)cc3cc(S(=O)(=O)O)ccc23)cc1C`, the activity change, negative = cytotoxicity is 4.39% [at 8.39 µM].

`NC(CS)C(=O)O` (centres undefined): the “activity change, negative = cytotoxicity” value was 2.9% [at 42.5 µM].

On to `Cc1cccc(C)n1`, for which the “activity change, negative = cytotoxicity” value is -5.1%.

Regarding `O=C(OC(=O)c1ccccc1)c1ccccc1`, the “activity change, negative = cytotoxicity” value is 0.369%.

For `CC1CCCC(=O)C1=O` (centres undefined), the “activity change, negative = cytotoxicity” value is 10.2%.

For the molecule `Cc1cccc(C(=O)O)c1[N+](=O)[O-]`, the “activity change, negative = cytotoxicity” value is -6.13%.

As for `O=C1CCCCCN1SSN1CCCCCC1=O`, the “activity change, negative = cytotoxicity” value is -9.02%.

As for `CCCCCCCCOC(=O)c1cc(O)c(O)c(O)c1`, the “activity change, negative = cytotoxicity” value is -23.5%.

On to `O=C(O)c1ccccc1C(c1ccc(O)cc1)c1ccc(O)cc1`, for which the Potency entry is “inactive”.

Take `N=C(N)S(=O)O`: the “activity change, negative = cytotoxicity” value is 2.78%.

In the case of `COc1cc2c(cc1OC)CN(C(=O)[C@H](C)N[C@@H](CCc1ccccc1)C(=O)O)[C@H](C(=O)O)C2`, the “activity change, negative = cytotoxicity” value was 0.194% [at 42.5 µM].

`COc1cc(OC)cc(OC)c1`: the “activity change, negative = cytotoxicity” value was -2.93% [at 42.5 µM].

Regarding `NC(CO)C(=O)NNCc1ccc(O)c(O)c1O` (centres undefined), the “activity change, negative = cytotoxicity” value is 6.77% [at 42.5 µM].

Regarding `Cc1ccc(C(C)(C)C)c(O)c1`, the Potency result is “inactive”.

Turning to `NCCc1ccn[nH]1`, the “activity change, negative = cytotoxicity” value is 7.17% [at 42.5 µM].

As to `CCCCCCCCCCCCN`, the Potency entry is “inactive”.

Consider `CCCCS`, for which the “activity change, negative = cytotoxicity” value was -1.6%.

For the molecule `CC(C)(C)c1cc(Cc2cc(C(C)(C)C)c(O)c(C(C)(C)C)c2)cc(C(C)(C)C)c1O`, the Potency result was “inactive”.

Regarding `NC(N)=NCCC[C@H](N)C(=O)O`, the activity change, negative = cytotoxicity is -0.412% [at 8.39 µM].

As to `C1=C\CC/C=C\CC/C=C\CC/1`, the “activity change, negative = cytotoxicity” value is 12.6%.

In the case of `O=C(O)C(=O)Nc1cccc(-c2nn[nH]n2)c1`, the “activity change, negative = cytotoxicity” value is 12.7% [at 42.5 µM].

As to `CN(C)CCCOC1(Cc2ccccc2)CCCCCC1`, the “activity change, negative = cytotoxicity” value is 3.11% [at 42.5 µM].

As for `C[C@@H](Oc1ccc(CNC(=O)c2cccnc2Oc2ccc3c(c2)OCO3)c(F)c1)C(=O)O`, the “activity change, negative = cytotoxicity” value was 1.19%.

For `CSc1ccc2c(c1)N(CCC1CCCCN1C)c1ccccc1S2` (centres undefined), the Potency was 60.9 µM (active).

Turning to `CC(C(=O)O)c1ccc2c(c1)[nH]c1ccc(Cl)cc12` (centres undefined), the “activity change, negative = cytotoxicity” value is 8.45% [at 42.5 µM].

As for `CC(=O)CC(N)=O`, the “activity change, negative = cytotoxicity” value is -8.36%.

Regarding `O=[N+]([O-])c1ccc(O/N=C/c2cc(Br)c(O)c(Br)c2)c([N+](=O)[O-])c1`, the “activity change, negative = cytotoxicity” value is -0.349%.

Consider `CCN(CCO)c1cccc(C)c1`, for which the “activity change, negative = cytotoxicity” value was 2.45%.

As to `CC1COc2ccccc2N1` (centres undefined), the “activity change, negative = cytotoxicity” value is -9.17%.

On to `CO[Si](OC)(c1ccccc1)c1ccccc1`, for which the “activity change, negative = cytotoxicity” value was -2.12%.

Take `O=C(O)c1snc(Cl)c1Cl`: the “activity change, negative = cytotoxicity” value is 1.24%.

`CN(C[C@@H](CC[N+]12CCC(C3CCCCC3)(CC1)CC2)c1ccc(Cl)c(Cl)c1)C(=O)c1cc(C(F)(F)F)cc(C(F)(F)F)c1`: the “activity change, negative = cytotoxicity” value is -0.0559%.

`CC(C)c1ccccc1C(C)C`: the “activity change, negative = cytotoxicity” value was -7.6%.

As for `CC(C)CC(O)CC(C)C`, the “activity change, negative = cytotoxicity” value was -2.87%.

Take `Nc1cnn([C@@H]2O[C@H](CO)[C@@H](O)[C@H]2O)c(=O)n1`: the Potency was 0.97 µM (active).

Take `N#CCCOCCC#N`: the “activity change, negative = cytotoxicity” value was -16.8%.

`CC1=CCC(=C(C)C)CC1`: the “activity change, negative = cytotoxicity” value is 3.88%.
